The text below walks through data of PubChem BioAssay.

Assay [1] concerns PRMT1 (protein arginine N-methyltransferase 1). Put plainly: PRMT1 binders on small-molecule microarrays, primary screen, biochemical, small-molecule microarray, 635 nm fluorescence (AID 1088).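 Note: binding of Prmt1 protein to compounds spotted on small-molecule microarray slides.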 The conditions noted are these: small-molecule microarray binding, higher = more signal.
The nature of assay [2]: yeast growth modulation, basal conditions, primary screen, YJM789 clinical isolate, OD600, 24 h (AID 1089).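 Note: growth of clinical yeast isolate S. cerevisiae YJM 789 seeded 1000 cells per well; test concentration not given here.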 The conditions noted are these: S. cerevisiae YJM789 growth, higher = more signal, called active from +8 up or from −8 down.
Assay [3] in a line: fission yeast growth modulation, primary screen, strain 972, OD600, 24 h, no modulator (AID 1090).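 Note: basal condition with compound alone and no growth modifier present; test concentration not given here.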 The conditions noted are these: S. pombe 972 growth, higher = more signal, called active from +8 up or from −8 down.
Assay [4] in a line: S. cerevisiae growth modulation with rapamycin, primary screen, strain BY4716, OD600, 96 h (AID 1091). Note: test concentration not given here. Particulars: higher = more signal, called active from +8 up or from −8 down.
Assay [5] deals with Torsin-1A-interacting protein 2 (Homo sapiens) (UniProt Q8NFQ8). As to the kind of experiment: LULL1 binders on small-molecule microarray, primary screen, cell lysate, human LULL1 lysate, 635/667 nm fluorescence (AID 1092).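 Note: probe is lysate of COS7 cells overexpressing human LULL1; score merges per-feature 667 nm fluorescence with signal-to-noise.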 Particulars: hLULL1 lysate binding, 635 nm fluorescence, higher = more signal.
Sequence of Torsin-1A-interacting protein 2 (Homo sapiens) (Q8NFQ8 whole entry, looked up): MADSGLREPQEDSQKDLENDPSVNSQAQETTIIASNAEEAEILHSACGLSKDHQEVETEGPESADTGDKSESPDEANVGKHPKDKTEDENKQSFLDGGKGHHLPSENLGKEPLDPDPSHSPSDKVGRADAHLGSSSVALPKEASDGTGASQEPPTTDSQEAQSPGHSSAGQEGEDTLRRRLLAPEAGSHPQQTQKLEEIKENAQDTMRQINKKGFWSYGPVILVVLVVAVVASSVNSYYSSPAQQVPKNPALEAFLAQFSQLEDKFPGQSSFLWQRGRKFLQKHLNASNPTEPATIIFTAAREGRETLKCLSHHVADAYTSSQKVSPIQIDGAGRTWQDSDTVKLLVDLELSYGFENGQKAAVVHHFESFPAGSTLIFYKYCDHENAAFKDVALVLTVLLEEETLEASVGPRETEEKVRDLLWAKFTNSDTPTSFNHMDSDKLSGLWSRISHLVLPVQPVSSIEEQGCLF
A short description of assay [6]: E. coli growth modulation, two-sided OD650, primary screen, E. coli filamentation project, strain DRC41, 24 h (AID 1093).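 Note: MC1000 strain lacking acrAB efflux and sulA so SOS filamentation is blocked; test concentration not given here.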 Particulars: OD650, 24 h, higher = more signal, called active from +8 up or from −8 down.
A short description of assay [7]: small-molecule microarray binders of probe aLefty2, primary screen, biochemical, biotinylated probe, 635/667 nm fluorescence (AID 1094).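 Note: score merges spot fluorescence near 667 nm with spot signal-to-noise ratio.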 Particulars: higher = more signal.
For assay [8], the system named is Noggin (protein binding on small-molecule microarray). Put plainly: Noggin binders on small-molecule microarray, primary screen, biochemical, 635/667 nm fluorescence (AID 1095).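 Note: score merges 667 nm feature fluorescence with signal to noise over triplicate slides.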 Particulars: 635 nm fluorescence, higher = more signal.
The target in assay [9] is Neurogenic locus notch homolog protein 3 (Homo sapiens) (UniProt Q9UM47). As to the kind of experiment: NOTCH3 binders on small-molecule microarray, primary screen, biochemical, 635/667 nm fluorescence (AID 1096). The conditions noted are these: NOTCH3 binding, 635 nm fluorescence, higher = more signal.
Sequence of Neurogenic locus notch homolog protein 3 (Homo sapiens) (Q9UM47 whole entry, looked up): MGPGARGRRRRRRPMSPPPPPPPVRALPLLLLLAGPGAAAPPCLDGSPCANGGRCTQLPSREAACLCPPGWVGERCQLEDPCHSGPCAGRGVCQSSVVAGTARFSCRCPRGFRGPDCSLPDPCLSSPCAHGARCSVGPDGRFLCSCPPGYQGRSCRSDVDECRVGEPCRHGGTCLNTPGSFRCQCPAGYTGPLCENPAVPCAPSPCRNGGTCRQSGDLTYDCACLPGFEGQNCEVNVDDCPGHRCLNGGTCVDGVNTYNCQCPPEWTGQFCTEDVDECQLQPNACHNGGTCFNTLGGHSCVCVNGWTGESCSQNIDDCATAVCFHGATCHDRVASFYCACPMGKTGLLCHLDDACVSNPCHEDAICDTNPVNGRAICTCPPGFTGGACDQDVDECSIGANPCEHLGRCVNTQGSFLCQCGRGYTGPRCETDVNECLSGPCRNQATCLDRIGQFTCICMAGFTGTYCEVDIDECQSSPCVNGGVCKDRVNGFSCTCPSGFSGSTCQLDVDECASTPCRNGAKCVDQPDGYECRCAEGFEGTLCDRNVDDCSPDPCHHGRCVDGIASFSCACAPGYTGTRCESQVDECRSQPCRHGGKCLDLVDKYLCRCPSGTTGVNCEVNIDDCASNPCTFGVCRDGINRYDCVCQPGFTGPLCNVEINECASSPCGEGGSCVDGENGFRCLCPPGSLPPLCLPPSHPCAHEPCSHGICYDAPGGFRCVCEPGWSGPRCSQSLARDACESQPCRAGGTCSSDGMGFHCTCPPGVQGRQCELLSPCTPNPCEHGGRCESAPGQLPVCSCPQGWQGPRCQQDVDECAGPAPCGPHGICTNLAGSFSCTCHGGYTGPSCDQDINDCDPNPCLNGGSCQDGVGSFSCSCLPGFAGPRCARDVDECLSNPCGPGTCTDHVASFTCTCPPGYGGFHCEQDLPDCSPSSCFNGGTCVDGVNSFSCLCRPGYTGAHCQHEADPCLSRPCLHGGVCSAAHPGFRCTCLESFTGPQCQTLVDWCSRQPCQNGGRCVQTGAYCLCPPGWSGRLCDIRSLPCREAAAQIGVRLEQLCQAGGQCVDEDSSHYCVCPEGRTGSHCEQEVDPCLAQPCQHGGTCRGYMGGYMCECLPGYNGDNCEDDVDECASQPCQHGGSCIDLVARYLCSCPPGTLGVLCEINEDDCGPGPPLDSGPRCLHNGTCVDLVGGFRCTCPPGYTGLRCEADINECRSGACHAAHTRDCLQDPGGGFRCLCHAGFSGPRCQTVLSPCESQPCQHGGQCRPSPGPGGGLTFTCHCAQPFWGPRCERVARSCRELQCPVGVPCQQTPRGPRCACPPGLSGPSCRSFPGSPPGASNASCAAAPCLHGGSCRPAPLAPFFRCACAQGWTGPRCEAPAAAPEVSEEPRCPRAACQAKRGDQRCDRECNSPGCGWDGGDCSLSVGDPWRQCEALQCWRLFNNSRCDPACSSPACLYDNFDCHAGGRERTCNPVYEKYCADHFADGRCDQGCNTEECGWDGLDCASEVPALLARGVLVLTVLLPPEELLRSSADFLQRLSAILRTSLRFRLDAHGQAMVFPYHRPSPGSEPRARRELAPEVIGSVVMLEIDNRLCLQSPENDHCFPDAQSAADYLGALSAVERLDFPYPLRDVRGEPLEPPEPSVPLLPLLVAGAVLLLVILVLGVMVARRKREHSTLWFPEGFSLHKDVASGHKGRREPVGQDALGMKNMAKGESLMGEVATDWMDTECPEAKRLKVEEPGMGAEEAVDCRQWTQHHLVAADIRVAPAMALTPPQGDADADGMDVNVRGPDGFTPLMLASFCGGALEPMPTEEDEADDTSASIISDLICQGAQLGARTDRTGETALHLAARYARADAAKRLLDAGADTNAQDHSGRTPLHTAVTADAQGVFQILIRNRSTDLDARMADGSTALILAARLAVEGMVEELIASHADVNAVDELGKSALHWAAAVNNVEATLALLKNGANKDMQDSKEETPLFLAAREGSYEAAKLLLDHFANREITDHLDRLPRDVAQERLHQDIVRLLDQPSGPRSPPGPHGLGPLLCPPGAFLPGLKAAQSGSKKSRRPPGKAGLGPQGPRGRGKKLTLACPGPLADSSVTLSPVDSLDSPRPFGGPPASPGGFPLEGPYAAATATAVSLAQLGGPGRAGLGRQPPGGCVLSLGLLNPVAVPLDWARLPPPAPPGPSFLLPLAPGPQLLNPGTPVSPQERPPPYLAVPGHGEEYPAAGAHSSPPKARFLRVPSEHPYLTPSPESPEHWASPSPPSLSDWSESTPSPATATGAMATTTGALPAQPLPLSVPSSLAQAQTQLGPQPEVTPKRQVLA
Assay [10] can be described thus: small-molecule microarray binders of probe aEGFR, primary screen, biochemical, biotinylated probe, 635/667 nm fluorescence (AID 1097).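 Note: probe is a biotinylated anti-EGFR antibody binding compounds printed on slides; score combines fluorescence near 667 nm and signal to noise of each spot.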 Particulars: higher = more signal.

Activity calls are given as the source filed them.

For `[N-]=[N+]=NCc1ccccc1C[C@@]1(C(=O)NCC(O)CO)N=C(c2ccc(OCCCO)cc2)O[C@@H]1c1ccccc1CN=[N+]=[N-]` (stereo not given in full), the composite z-score in assay [1] is 1.52; in [5], 3.68; in assay [7], 0.0942; in assay [8], 0.875; in [9], 0.474; in [10] it was -0.197. For the same compound, the z-score in assay [2] is -0.235 (inactive); in assay [3], 0.648 (inactive); in assay [4], 1.34 (inactive); in [6], 0.526 (inactive).

In the case of `CCOC(=O)C[C@H]1[C@H](OC(=O)Cc2ccc3c(c2)OCO3)[C@@H](NC(=O)C2CCCCC2)c2cc(OCCCO)ccc2N1C(=O)Cc1ccc(OC)cc1`, the composite z-score in assay [1] was 1.19; in [5] it was 1.89; in assay [7], -0.0313; in assay [8], 0.509; in [9] it was 0.892; in assay [10] it was -0.0234. Moreover, the z-score in assay [2] was -1.74 (inactive); in assay [3] it was -0.38 (inactive); in [4], -0.558 (inactive); in assay [6] it was 1.21 (inactive).

Turning to `O=C(CS)NCCCCCCNC(=O)[C@H]1C[C@H]2C(=O)NCC(=O)N2[C@H]1c1ccc(O)cc1`, the composite z-score in assay [1] was 0.16; in assay [5], 1.46; in assay [7], -0.0903; in [8] it was 0.384; in assay [9], 0.0288; in assay [10], -0.136. The z-score in assay [2] was -0.408 (inactive); in [3] it was 0.0177 (inactive); in assay [4], 0.505 (inactive); in [6], -0.449 (inactive).

For `COc1cccc(C(=O)O[C@H]2CC[C@]3(C)C4=C(CCC3C2(C)C)[C@]2(C)CC[C@H]([C@H](C)CCCC(C)C)[C@@]2(C)CC4)c1` (stereo not given in full), the composite z-score in [1] is -0.0398; in assay [5], 0.385; in [7], -0.082; in [8] it was 0.383; in [9], 0.618; in assay [10] it was -0.0158. In addition, the z-score in [2] was -1.73 (inactive); in assay [3], -1.08 (inactive); in [4] it was -0.166 (inactive); in assay [6] it was 2.43 (inactive).

For the compound `C=CCOC(=O)[C@@H]1[C@H]2C(=O)O[C@H](c3ccccc3)[C@H](c3ccccc3)N2[C@H](c2ccc(OCCOC(=O)[C@@H]3C[C@@H]4C(=O)NCC(=O)N4[C@@H]3c3cccc(OCCO)c3)cc2)[C@@]12C(=O)Nc1ccc(I)cc12`, the composite z-score in [1] was 1.53; in assay [5] it was 2.53; in [7] it was -0.0654; in assay [8], 1.14; in [9], 1.1; in assay [10], 0.0618. Further, the z-score in assay [2] is 0.895 (inactive); in assay [3] it was 1.01 (inactive); in assay [4], 2.19 (inactive); in assay [6], -0.637 (inactive).

Turning to `CC(C)C(=C=CC[C@H](O)c1ccccc1OCCO)C[C@H](O)c1ccccn1`, the composite z-score in assay [1] amounted to 0.813; in assay [5], 2.27; in assay [7], 0.0374; in [8], 0.247; in [9] it was 0.719; in [10], 0.151. Besides, the z-score in assay [2] is 0.241 (inactive); in [3], -0.709 (inactive); in [4], -0.365 (inactive); in assay [6], 0.662 (inactive).

Take `Cc1ccc(S[C@]2(C(=O)NCC(C)C)CC(=O)N(Cc3ccccc3)[C@@H]2c2ccc(CO)cc2I)cc1`: the composite z-score in assay [1] was found to be 1.3; in assay [5] it was 2.55; in assay [7], 0.124; in [8] it was 0.8; in assay [9] it was 0.905; in assay [10], 0.0537. Besides, the z-score is -1.29 (inactive) in assay [2], -0.927 (inactive) in [3], 1.66 (inactive) in assay [4] and 0.0384 (inactive) in assay [6].

With `C=CCC(OC(C)=O)[C@@H]1[C@@H](N(Cc2cccc3ccccc23)C(=O)c2cccc3ccccc23)c2cc(OCCCO)ccc2N1C(=O)c1ccc2ccccc2n1` (stereo not given in full), the composite z-score in assay [1] is 0.346; in assay [5], 0.681; in assay [7], -0.0102; in assay [8], 0.282; in [9], -0.0176; in [10], -0.0549. Besides, the z-score is -1.03 (inactive) in [2], 0.626 (inactive) in assay [3], -0.964 (inactive) in [4] and -0.764 (inactive) in assay [6].

As for `CC(C)N1C(=O)C[C@@](C(=O)NCc2ccccc2)(c2ccc([N+](=O)[O-])cc2)[C@H]1c1ccc(CO)cc1`, the composite z-score in assay [1] was 1.01; in assay [5], 3.48; in assay [7] it was 0.16; in assay [8], -0.112; in assay [9] it was 0.199; in assay [10], -0.167. Besides, the z-score in assay [2] was 0.296 (inactive); in assay [3] it was -0.203 (inactive); in [4], -0.881 (inactive); in assay [6], 0.796 (inactive).

For `CC(=CC1CCCCC1)[C@@H](NC(=O)c1ccc(C(F)(F)F)cc1)c1ccc(-c2ccccc2)cc1`, the composite z-score in [1] is -0.211; in [5], -0.192; in assay [7] it was 0.0943; in [8], 0.0323; in assay [9], -0.779; in assay [10], 0.0353. In addition, the z-score is 0.537 (inactive) in [2], -0.91 (inactive) in [3], -0.938 (inactive) in [4] and -1.33 (inactive) in [6].

Turning to `COCCOC(=O)N1C(=O)[C@@]2(c3cc(C#CCCO)ccc31)[C@H](c1ccccc1OCCO)N1[C@H](c3ccccc3)[C@H](c3ccccc3)OC(=O)[C@H]1[C@@H]2C(=O)N1CCN(c2ncccn2)CC1`, the composite z-score came out at 1.54 in assay [1]; 2.32 in [5]; 0.571 in assay [7]; 0.725 in assay [8]; 1.03 in assay [9]; 0.339 in assay [10]. The z-score in [2] was 1.24 (inactive); in assay [3] it was 1.08 (inactive); in assay [4] it was 3.94 (inactive); in assay [6] it was -0.27 (inactive).

As to `CCOC(=O)C1=CC[C@@H](c2ccccc2)N(S(=O)(=O)c2ccc(C)cc2)[C@H]1C(=O)OCC`, the composite z-score in assay [1] was 0.334; in assay [5] it was 1.14; in assay [7], 0.415; in assay [8], 0.0818; in assay [9], 0.0539; in [10], 0.202. For the same compound, the z-score was 0.19 (inactive) in [2], 0.572 (inactive) in assay [3], 1.94 (inactive) in assay [4] and 0.157 (inactive) in assay [6].

For `CN(C)C(=O)[C@]1(CCC(=O)OC(C)(C)C)N=C(c2ccc(OCCCO)cc2)O[C@@H]1c1ccccc1N=[N+]=[N-]`, the composite z-score in assay [1] amounted to 1.54; in [5], 3.78; in assay [7], 0.17; in assay [8], 0.245; in assay [9] it was 0.684; in assay [10] it was 0.11. Moreover, the z-score in [2] was 1.1 (inactive); in assay [3] it was 0.626 (inactive); in assay [4], 0.0958 (inactive); in [6], 0.515 (inactive).

Regarding `O=C1O[C@@H](c2ccccc2)[C@@H](c2ccccc2)N2[C@@H](c3ccc(O)cc3)[C@]3(C(=O)Nc4ccc(C#CC5=CCCCC5)cc43)[C@@H](C(=O)O)[C@H]12`, the composite z-score in assay [1] was 1.53; in [5], 2.86; in [7], 0.246; in assay [8], 0.878; in assay [9] it was 0.925; in assay [10] it was -0.0315. Also, the z-score in assay [2] is -2.6 (inactive); in assay [3], -3.2 (inactive); in assay [4], -2.21 (inactive); in [6], 3.68 (inactive).
